Reference: PubChem BioAssay (NCI)
This is part of a sample that, as a whole, favours compounds with a hit. Of some 83,000 tested, about 20% had one in any assay.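 Each cell line was grown in a 96-well plate and treated with one concentration of compound for 48 hours. Values below 10 were considered active.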 Values without a mark were called inactive. The source made the active and inactive calls.

Experiments:
Test in all cases: NCI-60 one-dose screen, 48 h (100 = growth as untreated, 0 = no growth, -100 = all killed)
Conditions in all cases: 10 µM unless noted
[1] = test system: SK-MEL-2 melanoma
[2] = test system: EKVX NSCLC
[3] = test system: SN12C renal
[4] = test system: UO-31 renal
[5] = test system: TK-10 renal
[6] = test system: ACHN renal
[7] = test system: CAKI-1 renal
[8] = test system: A498 renal
[9] = test system: CCRF-CEM leukemia
[10] = test system: MOLT-4 leukemia
[11] = test system: RPMI-8226 leukemia
[12] = test system: OVCAR-8 ovarian
[13] = test system: OVCAR-5 ovarian
[14] = test system: OVCAR-4 ovarian
[15] = test system: SK-OV-3 ovarian
[16] = test system: IGROV1 ovarian
[17] = test system: OVCAR-3 ovarian
[18] = test system: NCI/ADR-RES ovarian
[19] = test system: SR leukemia
[20] = test system: HS 578T breast

SMILES	growth [1]	growth [2]	growth [3]	growth [4]	growth [5]	growth [6]	growth [7]	growth [8]	growth [9]	growth [10]	growth [11]	growth [12]	growth [13]	growth [14]	growth [15]	growth [16]	growth [17]	growth [18]	growth [19]	growth [20]
CNc1ncc2cc(-c3ccc(-c4ncccc4F)cc3Cl)c(=O)n(CC3OCC(N)CO3)c2n1 (stereo not given)	93.5%	57.6%	59.8%	-12.3% (active)	13.1%	40.9%	0.298% (active)	6.43% (active)	78.1%	57.8%	96.1%	65.6%	44.1%	117%	75.8%	-2.32% (active)	90.7%	79.4%		
NS(=O)(=O)c1ccc(Nc2nc(N/N=C/c3ccccn3)nc(Nc3ccccc3)n2)cc1	-82% (active)	13.3%	2.73% (active)	17.4%	2.56% (active)	17.5%	-25.3% (active)	-67.6% (active)	5.99% (active)		36.6%	3.72% (active)	9.36% (active)	-20.3% (active)	-31.4% (active)	-30.3% (active)	-15.8% (active)	49%	12.5%	-18.8% (active)
Nc1nc(N)c2c(n1)NC(c1ccc(C(F)(F)F)cc1)CC(c1ccc(Nc3nc(NCCO)nc(N4CCOCC4)n3)cc1)=N2 (stereo not given)	80.6%	85.5%	78.2%	80.4%	97.5%	88.3%	79.7%	72.6%	35.1%	23.8%	28.9%	60.2%	97.6%	79.5%	99.7%	72.6%	61.2%	97.5%		
CCCCCc1ccc(S(=O)(=O)Nc2cc(-c3csc(NC(=O)CN4CCN(C)CC4)n3)ccc2N2CCN(C)CC2)cc1	37.8%	55.8%	-21.6% (active)	-94.2% (active)	134%	0.622% (active)	-19.8% (active)	73.1%	0.815% (active)	-18.4% (active)	-28.5% (active)	19.5%	18.4%	-44.3% (active)	18.2%	7.21% (active)	-34.7% (active)	19.1%		-24.3% (active)
COc1ccc(CCOc2cc3c(cc2OC)CCN(C(=O)NCc2cocn2)C3c2ccc(C)cc2C)cc1 (stereo not given)	-7.32% (active)	39.7%	19.7%	24.7%	49.8%	18.5%	13.2%	-2.94% (active)	26.4%	21.8%	7.04% (active)	17.9%	28.6%	51.5%	38%	12.9%		4.95% (active)		-4.03% (active)
C=C(C=O)[C@@H]1CC[C@]2(C)[C@H](CC=C3[C@H]4[C@@H](C)[C@H](C)CC[C@]4(C(=O)OC)CC[C@]32C)[C@@]1(C)CCC#N	-27.6% (active)	15.2%	12.9%	-83.5% (active)	35.7%	-71.9% (active)	3.89% (active)	81.1%	10.7%		-11.9% (active)	20.1%	2.05% (active)	20.1%	69.7%	-2.63% (active)	-58.2% (active)	8.1% (active)	0.262% (active)	-14.4% (active)
COc1ccccc1N1CCN(C2=CC(=O)C(C)=C(C)C2=O)CC1	101%	101%	104%	93.7%	116%	110%	104%	86.3%	101%	93.3%	101%	100%	107%	93.2%	109%	112%	110%	98.6%		103%
Cn1cc(-c2cc(N)n3nc(-c4cn(C)c5ccccc45)cc3n2)c2ccccc21	119%	96%	88.6%	85.9%	99.3%	94.8%	94.6%	77.8%	24.9%	49.8%	18.7%	85.4%	114%	95%	137%		101%	91.3%		124%
NS(=O)(=O)c1ccc(-n2cc(CN3CCNCC3)nn2)cc1	110%	104%	110%	92.9%	100%	109%	95.9%	107%	109%		110%	110%	106%	105%	110%	112%		111%	100%	111%
CCN1CCN(Cc2ccc(C(=O)Nc3ccc(C)c(Oc4ccc(-c5[nH]nc6ncnc(N)c56)cc4)c3)cc2C(F)(F)F)CC1	90%	106%	86.5%	84.4%	117%	91.9%	88.3%	98.4%	31%	67.4%	65.8%	96.7%	94.9%	87%	99.8%		116%	67.2%		64.9%
CCCCCc1ccc(S(=O)(=O)Nc2cccc(-c3csc(NC(=O)CN4CCN(C)CC4)n3)c2)cc1	100%	89.2%	90.6%	75%	115%	91.8%	78.5%	82.9%	27.2%		5.62% (active)	95.9%	105%	81.4%	90.6%	83.8%	75.3%	93.1%	-4.74% (active)	82.1%
O=C1[C@H]2Cc3c([nH]c4ccccc34)[C@@H](c3ccc(Br)cc3)N2C(=O)CN1C1CCN(CC2CCCCC2)CC1	16.7%	-79.2% (active)	-96.9% (active)	12.3%	-85.2% (active)	-95.1% (active)	-32.9% (active)	-15.4% (active)	-27.9% (active)	-43.5% (active)	-35% (active)	-48.5% (active)	-84.6% (active)	-64% (active)	64.7%	-82.2% (active)	-90% (active)	-83.8% (active)		
O=[N+]([O-])c1cc(/C=N/Nc2nc(N/N=C/c3ccc(Cl)c([N+](=O)[O-])c3)nc(N3CCCCC3)n2)ccc1Cl	80.7%	78%	72.3%	47.5%	93.8%	35.2%	72.4%	108%	61.3%		-18.3% (active)	31%	108%	86.9%	98.8%	52.7%	-7.45% (active)	30.2%	63.2%	53.8%
C#C[C@]1(O)CC[C@H]2[C@@H]3CC=C4c5sc(-c6ccc7c(c6)OCO7)nc5CC[C@]4(C)[C@H]3CC[C@@]21C	28.9%	34.5%	22.3%	51.9%	13.3%	13%	44.4%	48.8%		8.06% (active)	-15.3% (active)	30.2%	36.3%	34.9%	52.3%	34.8%	-13.2% (active)		16.9%	
COc1cc(-c2nn(C(C)(C)C)cc2-c2ccnc(NCCCNS(=O)(=O)c3cccc(F)c3)n2)ccc1Cl	85.8%	40.6%	58.6%	42.9%	68.2%	83.4%	25.7%	34.4%		44%	51.8%	89.3%	80.5%	45.8%	102%	48.9%	85%	74.5%	50.6%	80.3%
CS(=O)(=O)Nc1cc(-c2ccc3ncc(C#N)c(NCc4ccccc4O)c3c2)cnc1Cl	-38.3% (active)	4.89% (active)	17.1%	3.5% (active)	-6.17% (active)	12.4%	-1.29% (active)	-41% (active)		-0.509% (active)	-21% (active)	8.27% (active)	21.7%	14.1%	-5.88% (active)	-41.8% (active)	3.31% (active)	42.4%	6.89% (active)	-17.9% (active)
